Assay [1] is described as follows: antimalarial activity against Dd2 strain (AID 2302;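 active = growth inhibition above 50% at the single 2 µM test dose, taken to imply half-maximal potency below 2 µM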;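 also: 0% = DMSO untreated growth and 100% = chloroquine plus artemisinin killed control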). Particulars: P. falciparum Dd2 in RBCs, LDH growth readout, 72 h; at 2 µM; stronger effect = higher value.
Assay [2] is described as follows: human hepatoma cell viability loss – ATP luminescence, cytotoxicity control for P. falciparum antimalarial project, primary screen (AID 2303;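 active = inhibition above 50%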;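 also: 0% = DMSO wells and 100% = digitonin-killed cells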). The settings on record: HepG2 viability, 24-48 h, at 10 µM, stronger effect = higher value.
In assay [3] the target is L-lactate dehydrogenase (Plasmodium falciparum (isolate CDC / Honduras)) (UniProt Q27743). Kind of assay: PfLDH activity inhibition – cell lysate, 3D7 strain, counter-screen for P. falciparum growth inhibition project (AID 2304).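 Also: 0% = vehicle and 100% = reference inhibitor.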 The settings on record: P. falciparum 3D7 crude extract, LDH APAD/NBT absorbance; at 2 µM; stronger effect = higher value. For orientation: The purpose of a counterscreen is to sort out artefacts and off-target activity.
Chain of L-lactate dehydrogenase (Plasmodium falciparum (isolate CDC / Honduras)) (Q27743 whole entry, looked up): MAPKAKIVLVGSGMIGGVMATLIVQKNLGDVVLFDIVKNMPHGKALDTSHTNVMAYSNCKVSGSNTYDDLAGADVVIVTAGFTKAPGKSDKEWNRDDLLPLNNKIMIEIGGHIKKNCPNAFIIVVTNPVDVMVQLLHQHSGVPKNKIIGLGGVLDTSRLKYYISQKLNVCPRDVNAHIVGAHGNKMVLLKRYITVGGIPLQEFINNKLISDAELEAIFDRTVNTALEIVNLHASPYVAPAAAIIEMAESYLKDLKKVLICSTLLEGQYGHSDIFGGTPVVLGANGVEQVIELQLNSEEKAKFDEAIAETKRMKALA

Assay [4] can be described thus: inhibition of 3D7 malaria parasite growth – strain 3D7 (AID 2306).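 Also: 0% = DMSO wells and 100% = chloroquine plus artemisinin control wells.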 The settings on record: P. falciparum 3D7 erythrocytic growth, LDH absorbance, 72 h; at 2 µM; stronger effect = higher value.
In assay [5] the target is Calcium-dependent protein kinase 1 (Plasmodium falciparum (isolate 3D7)) (UniProt P62344). Kind of assay: PfCDPK1 kinase inhibitors, biochemical, TCAMS library (AID 1159585; cut-off not given, nearly all actives have IC50 up to about 0.98 µM;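 also: inhibitors leave more ATP so luminescence rises with inhibition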). Particulars: recombinant PfCDPK1, Kinase-Glo ATP depletion luminescence. (Kinase-Glo measures the ATP left after a reaction by luminescence.)
Chain of Calcium-dependent protein kinase 1 (Plasmodium falciparum (isolate 3D7)) (P62344 whole entry, looked up): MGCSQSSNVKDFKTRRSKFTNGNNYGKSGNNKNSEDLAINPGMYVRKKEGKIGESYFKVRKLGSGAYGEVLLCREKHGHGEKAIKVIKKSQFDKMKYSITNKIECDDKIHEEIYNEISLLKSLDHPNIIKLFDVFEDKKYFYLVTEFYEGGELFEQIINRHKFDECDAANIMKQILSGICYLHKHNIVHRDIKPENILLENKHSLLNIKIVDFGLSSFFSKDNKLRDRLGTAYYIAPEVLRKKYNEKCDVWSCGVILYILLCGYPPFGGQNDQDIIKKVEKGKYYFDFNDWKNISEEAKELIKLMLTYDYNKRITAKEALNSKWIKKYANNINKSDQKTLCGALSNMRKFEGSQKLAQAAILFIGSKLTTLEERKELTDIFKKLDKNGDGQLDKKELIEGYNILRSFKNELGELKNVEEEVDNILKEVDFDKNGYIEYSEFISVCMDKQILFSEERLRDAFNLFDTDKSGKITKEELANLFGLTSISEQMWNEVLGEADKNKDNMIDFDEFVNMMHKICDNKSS
Assay [6] concerns the target Plasmodium falciparum protein kinase 6 (PK6, PF3D7_1337100) (UniProt Q8IDW1). Kind of assay: PfPK6 kinase inhibitors, biochemical, TCAMS library (AID 1159586). The settings on record: recombinant PfPK6, Kinase-Glo ATP depletion luminescence.
Assay [7] concerns the target Protein kinase 7 (PK7), Plasmodium falciparum 3D7 (PF3D7_0213400) (UniProt Q7YTF7). Briefly: inhibition of Plasmodium PK7 catalytic activity – biochemical, TCAMS antimalarial set, Kinase-Glo luminescence (AID 1159587). Particulars: recombinant PfPK7, Kinase-Glo ATP depletion luminescence.
Assay [8] addresses Calcium-dependent protein kinase 4 (Plasmodium falciparum (isolate 3D7)) (UniProt Q8IBS5). Briefly: PfCDPK4 kinase inhibitors, biochemical, TCAMS library (AID 1159588; cut-off not given, nearly all actives have IC50 up to about 0.91 µM). Particulars: recombinant PfCDPK4, Kinase-Glo ATP depletion luminescence.

Values without a mark were called inactive. For some of these results: Results with a measured potency or affinity are listed apart. Active and inactive are the calls of the source. Unless noted, no rule for the calls is given here.

Chain of Plasmodium falciparum protein kinase 6 (PK6, PF3D7_1337100) (Q8IDW1 1-305): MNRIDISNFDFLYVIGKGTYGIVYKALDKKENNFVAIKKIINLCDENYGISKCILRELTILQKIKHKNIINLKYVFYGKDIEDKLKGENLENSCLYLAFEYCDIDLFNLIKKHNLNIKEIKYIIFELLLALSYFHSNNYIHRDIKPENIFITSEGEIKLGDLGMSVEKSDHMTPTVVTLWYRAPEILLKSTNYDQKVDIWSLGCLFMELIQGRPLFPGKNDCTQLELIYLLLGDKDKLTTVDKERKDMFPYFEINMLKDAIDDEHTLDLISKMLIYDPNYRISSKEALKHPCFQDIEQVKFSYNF
Chain of Calcium-dependent protein kinase 4 (Plasmodium falciparum (isolate 3D7)) (Q8IBS5 whole entry, looked up): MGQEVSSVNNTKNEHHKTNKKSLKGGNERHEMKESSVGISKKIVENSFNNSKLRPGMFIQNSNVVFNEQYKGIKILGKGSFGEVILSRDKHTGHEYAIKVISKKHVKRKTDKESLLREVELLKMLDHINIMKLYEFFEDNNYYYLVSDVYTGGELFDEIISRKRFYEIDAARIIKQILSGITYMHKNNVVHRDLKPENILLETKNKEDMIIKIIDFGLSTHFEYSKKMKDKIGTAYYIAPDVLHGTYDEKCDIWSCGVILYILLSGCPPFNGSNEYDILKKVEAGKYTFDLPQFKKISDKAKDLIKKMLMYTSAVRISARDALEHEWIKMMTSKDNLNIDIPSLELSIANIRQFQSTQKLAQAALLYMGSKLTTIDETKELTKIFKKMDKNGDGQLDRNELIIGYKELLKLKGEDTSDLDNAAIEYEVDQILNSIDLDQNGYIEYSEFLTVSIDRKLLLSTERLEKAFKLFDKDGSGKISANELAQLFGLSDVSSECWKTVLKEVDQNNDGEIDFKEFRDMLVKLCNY
Chain of Protein kinase 7 (PK7), Plasmodium falciparum 3D7 (PF3D7_0213400) (Q7YTF7 1-343): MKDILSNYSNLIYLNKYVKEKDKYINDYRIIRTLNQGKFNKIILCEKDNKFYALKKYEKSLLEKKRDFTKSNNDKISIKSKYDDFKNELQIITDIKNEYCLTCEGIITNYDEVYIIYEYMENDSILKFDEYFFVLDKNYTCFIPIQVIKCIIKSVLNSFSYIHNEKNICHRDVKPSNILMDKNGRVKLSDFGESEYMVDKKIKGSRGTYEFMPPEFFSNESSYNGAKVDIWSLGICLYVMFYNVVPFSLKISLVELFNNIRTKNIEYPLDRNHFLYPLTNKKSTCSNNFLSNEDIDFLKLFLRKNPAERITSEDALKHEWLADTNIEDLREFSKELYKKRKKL

As for `Cc1cc(CNC(=O)[C@H](CC2CCCCC2)Nc2ccc(C#N)c3ccccc23)c(C(F)(F)F)o1`, the growth inhibition is 55% (active) in assay [1] and 87% (active) in assay [4]. Besides, the inhibition in assay [2] was 13%; in assay [3], 3%. In addition, the result in assay [5], in assay [6], in assay [7] and in assay [8] was inactive.

In the case of `O=C(Nc1ccc(-c2cccc(-c3nc4ccccc4[nH]3)c2)cc1)Nc1ccsc1`, the results for the growth inhibition in assay [1] and in assay [4] were 90% (active) and 101% (active), respectively. Moreover, the inhibition in assay [2] was 56% (active); in assay [3], -7%. The result in assay [5], in assay [6], in assay [7] and in assay [8] was inactive.

Take `O=C(Nc1ccc(N2CCCN(Cc3cccc(F)c3)CC2)cc1)c1ccc(F)cc1`: the growth inhibition in assay [1] is 95% (active); in assay [4], 96% (active). For the same compound, the inhibition in assay [2] is 0%; in assay [3] it was 3%. For the same compound, the result in assay [5], in assay [6], in assay [7] and in assay [8] was inactive.

As to `Cc1cc(N[C@@H](CC(C)C)C(=O)NCc2cccs2)nc(NCCc2ccccc2)n1`, the growth inhibition is 8% in assay [1] and 94% (active) in assay [4]. The inhibition is 1% in assay [2] and -2% in assay [3]. The result in assay [5], in assay [6], in assay [7] and in assay [8] was inactive.

On to `Cc1cc(C(=O)NCc2ccc(-c3c(C)noc3C)cc2)n(-c2ccc(Cl)cc2)n1`, for which the figures for the growth inhibition in assay [1] and in assay [4] were 98% (active) and 100% (active), respectively. In addition, the inhibition is -1% in assay [2] and 3% in assay [3]. Further, the outcome in assay [5], in assay [6], in assay [7] and in assay [8] was inactive.

On to `COc1ccc(NC(=O)NC2CCN(c3ccnc4ccccc34)C2)cc1` (stereo not given), for which the growth inhibition in assay [1] is -1%; in assay [4], 94% (active). Besides, the results for the inhibition in assay [2] and in assay [3] were 3% and 2%, respectively. The outcome in assay [5], in assay [6], in assay [7] and in assay [8] was inactive.

In the case of `Cc1cc(N[C@@H](Cc2ccccc2)C(=O)NCCc2ccccc2)nc(NCc2ccccc2C)n1`, the results for the growth inhibition in assay [1] and in assay [4] were 85% (active) and 99% (active), respectively. Also, the figures for the inhibition in assay [2] and in assay [3] were 37% and -2%, respectively. The result in assay [5], in assay [6], in assay [7] and in assay [8] was inactive.

For `CN1CCc2ccc(NC(=O)Nc3ccc(-c4ccccc4)cc3)cc2C1`, the growth inhibition was 45% in assay [1] and 90% (active) in assay [4]. Besides, the inhibition in assay [2] was 24%; in assay [3] it was 3%. Further, the result in assay [5], in assay [6], in assay [7] and in assay [8] was inactive.

On to `COc1ccc(Cc2cnc3nc(N)nc(N)c3c2C)cc1`, for which the growth inhibition in assay [1] was 96% (active); in assay [4], 90% (active). Further, the results for the inhibition in assay [2] and in assay [3] were 65% (active) and -2%, respectively. Besides, the result in assay [5], in assay [6], in assay [7] and in assay [8] was inactive.

On to `O=C1CCCN1CCCNCc1cccc(-c2ccc(-c3nc4ccccc4[nH]3)s2)c1`, for which the growth inhibition in assay [1] is 0%; in assay [4], 97% (active). Besides, the inhibition in assay [2] is -6%; in assay [3] it was -3%. The result in assay [5], in assay [6], in assay [7] and in assay [8] was inactive.

As for `COc1ccc(CCn2c(=N)c(C(=O)NCc3ccc(C)cc3)cc3c(=O)n4ccccc4nc32)cc1`, the growth inhibition in assay [1] was 16%; in assay [4], 97% (active). The inhibition in assay [2] was 13%; in assay [3], -3%. Further, the outcome in assay [5], in assay [6], in assay [7] and in assay [8] was inactive.

On to `Cc1ccc(CN2CCN(Cc3cccc(NC(=O)c4ccc5ccccc5c4)c3)CC2)cc1C`, for which the growth inhibition is 23% in assay [1] and 89% (active) in assay [4]. In addition, the figures for the inhibition in assay [2] and in assay [3] were 62% (active) and -4%, respectively. In addition, the result in assay [5], in assay [6], in assay [7] and in assay [8] was inactive.

Regarding `COc1ccc(CNC2Cc3ccccc3C2)cc1-c1ccc(S(=O)(=O)NCCN2CCCC2)c(F)c1`, the growth inhibition was 69% (active) in assay [1] and 101% (active) in assay [4]. Besides, the inhibition in assay [2] is 44%; in assay [3], -6%. In addition, the outcome in assay [5], in assay [6], in assay [7] and in assay [8] was inactive.

Consider `CCNc1cc(C(=O)N[C@@H](Cc2ccccc2)[C@H](O)CNC(C)(C)Cc2ccccc2)cc(N2CCCC2=O)c1`, for which the results for the growth inhibition in assay [1] and in assay [4] were 78% (active) and 99% (active), respectively. Besides, the results for the inhibition in assay [2] and in assay [3] were 1% and 3%, respectively. Besides, the result in assay [5], in assay [6], in assay [7] and in assay [8] was inactive.

In the case of `CC(C)C(=O)ONC1=NC(C)(C)N(OCCCOc2cc(Cl)c(Cl)cc2Cl)C(N)=N1`, the figures for the growth inhibition in assay [1] and in assay [4] were 96% (active) and 95% (active), respectively. Further, the values for the inhibition in assay [2] and in assay [3] were 64% (active) and -4%, respectively. The outcome in assay [5], in assay [6], in assay [7] and in assay [8] was inactive.

`Clc1ccc(-c2[nH]c3ccccc3c2CN2CCC(N3CCCCC3)CC2)cc1`: the values for the growth inhibition in assay [1] and in assay [4] were 15% and 93% (active), respectively. For the same compound, the inhibition in assay [2] and in assay [3] was 5% in each case. The outcome in assay [5], in assay [6], in assay [7] and in assay [8] was inactive.

`CCc1cn2c3c(cc(C(=O)N[C@@H](Cc4ccccc4)[C@H](O)CNCC(C)C)cc13)N(C)S(=O)(=O)CC2`: the growth inhibition is 99% (active) in assay [1] and 98% (active) in assay [4]. Moreover, the inhibition was -1% in assay [2] and -6% in assay [3]. Also, the result in assay [5], in assay [6], in assay [7] and in assay [8] was inactive.

As for `COc1ccc2nccc([C@@H](O)CN3CCC(NCc4ccc5scnc5c4)CC3)c2c1`, the figures for the growth inhibition in assay [1] and in assay [4] were 93% (active) and 101% (active), respectively. Besides, the results for the inhibition in assay [2] and in assay [3] were 17% and -1%, respectively. Besides, the result in assay [5], in assay [6], in assay [7] and in assay [8] was inactive.

As for `Clc1ccc(CCNCCCCCCNCCc2ccc3c(c2)OCO3)cc1`, the results for the growth inhibition in assay [1] and in assay [4] were 11% and 91% (active), respectively. Moreover, the inhibition was 23% in assay [2] and 7% in assay [3]. Also, the outcome in assay [5], in assay [6], in assay [7] and in assay [8] was inactive.

With `O=C(N[C@H](Cc1ccc(Cl)cc1)C(=O)N1CCN(c2ccnc3cc(Cl)ccc23)CC1)[C@H]1Cc2ccccc2CN1`, the growth inhibition in assay [1] is 41%; in assay [4], 85% (active). The results for the inhibition in assay [2] and in assay [3] were 16% and 5%, respectively. Moreover, the result in assay [5], in assay [6], in assay [7] and in assay [8] was inactive.

As usually defined, the inhibition is the relative decrease from the control value, in per cent.

Source of the values: PubChem BioAssay.
